# Results as given in article PMC4336329 (PLoS ONE, 2015).
# In all, about 310,000 compounds went through this assay and about 14,000 (4.5%) showed an effect of 50% or more. Effects have a minus sign here. Shown is part of a subset that was picked to be rich in strong results.
# Target: human ether-à-go-go-related gene (hERG) potassium channel (human, UniProt Q12809)
# Test: primary screen, population patch clamp on CHO cells stably expressing hERG; higher = less effect of the substance
# 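Further: peak tail current of the secondary pulse compared with the same well before compound.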
# Chain of human ether-à-go-go-related gene (hERG) potassium channel (Q12809 whole entry, looked up): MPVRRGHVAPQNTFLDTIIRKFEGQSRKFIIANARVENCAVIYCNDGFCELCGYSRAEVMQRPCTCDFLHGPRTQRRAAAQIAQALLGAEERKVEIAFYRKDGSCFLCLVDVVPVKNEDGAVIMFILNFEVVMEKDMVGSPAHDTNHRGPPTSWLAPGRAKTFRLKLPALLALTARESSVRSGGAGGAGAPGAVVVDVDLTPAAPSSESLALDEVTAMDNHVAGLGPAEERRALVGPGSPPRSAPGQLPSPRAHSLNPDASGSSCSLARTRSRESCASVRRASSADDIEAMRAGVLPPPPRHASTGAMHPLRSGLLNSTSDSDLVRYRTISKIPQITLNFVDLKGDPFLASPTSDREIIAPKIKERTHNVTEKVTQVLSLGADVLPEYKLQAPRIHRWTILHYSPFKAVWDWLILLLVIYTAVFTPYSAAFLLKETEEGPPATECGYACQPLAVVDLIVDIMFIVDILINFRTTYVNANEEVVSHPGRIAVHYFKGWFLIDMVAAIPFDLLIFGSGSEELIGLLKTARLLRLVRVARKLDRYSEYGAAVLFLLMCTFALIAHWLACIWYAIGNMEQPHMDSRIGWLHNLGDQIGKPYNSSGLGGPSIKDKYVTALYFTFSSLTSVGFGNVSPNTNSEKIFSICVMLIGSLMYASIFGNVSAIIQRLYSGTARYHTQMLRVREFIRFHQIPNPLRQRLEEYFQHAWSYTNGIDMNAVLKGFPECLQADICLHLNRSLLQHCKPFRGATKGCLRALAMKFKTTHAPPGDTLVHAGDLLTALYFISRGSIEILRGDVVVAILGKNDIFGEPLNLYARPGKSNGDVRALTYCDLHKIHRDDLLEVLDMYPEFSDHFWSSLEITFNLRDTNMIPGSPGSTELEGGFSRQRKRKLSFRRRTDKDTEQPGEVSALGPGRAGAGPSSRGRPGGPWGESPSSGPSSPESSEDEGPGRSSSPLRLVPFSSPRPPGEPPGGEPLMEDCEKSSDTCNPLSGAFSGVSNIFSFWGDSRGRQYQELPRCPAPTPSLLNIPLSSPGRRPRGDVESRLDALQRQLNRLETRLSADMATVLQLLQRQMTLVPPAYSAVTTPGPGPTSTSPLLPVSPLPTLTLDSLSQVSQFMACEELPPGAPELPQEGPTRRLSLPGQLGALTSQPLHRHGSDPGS
row,SMILES,"hERG current change (%, negative = inhibition) at 10uM"
1,CCOC(=O)C1(Cc2ccccc2)CCN(Cc2cn[nH]c2-c2ccccc2)CC1,-28.8%
2,C/C(=N\NC(=O)c1ccccc1O)c1cccc(NC(=O)c2ccccc2)c1,-0.335%
3,CCOc1ccc(N2CC(C(=O)NCCCN3CCOCC3)CC2=O)cc1 (stereo not shown),-5.47%
4,Cc1ccc2nc(NC(=O)c3ccc(Br)o3)sc2c1,20.6%
5,Cn1c(=O)c2c(nc(SCC(=O)NCc3ccc4c(c3)OCO4)n2Cc2ccccc2)n(C)c1=O,-46.9%
6,COc1ccc(S(=O)(=O)N(C)C)cc1NC(=O)COC(=O)c1nc2nccc(C)n2n1,9.68%
7,N#CCCN1CCN(C(=S)c2ccc(-c3cccc(Cl)c3)o2)CC1,-59.9%
8,COc1ccccc1NC(=O)COC(=O)[C@@H]1CCCN1C(=O)c1cccs1,-40.6%
9,CCn1c(CCNC(=O)c2ccccc2Cl)n[nH]c1=S,12%
10,Cc1cccc(C(=O)Nc2ccccc2NC(=O)c2cccc(C)c2)c1,8.24%
11,CC1(C)O[C@@H]2CC3C4C[C@H](F)C5=CC(=O)C=CC5(C)C4C(O)CC3(C)[C@]2(C(=O)CO)O1 (stereo partly shown),1.68%
12,COC(=O)c1ccc(/C=C/C(=O)O)cc1,11.9%
13,CC(C)Cc1ccc(C(C)C(=O)OCC(=O)c2c[nH]c3ccccc23)cc1 (stereo not shown),3.98%
14,O=C(c1cccnc1)N1N=C(c2cccs2)CC1c1ccc(F)cc1 (stereo not shown),-34.7%
15,COc1cccc(CNC(=O)C2CCCN(c3ncnc4c3nc3n4CCCCC3)C2)c1 (stereo not shown),-55.6%
16,CC[C@]12CCCN3CCc4c(n(c5ccccc45)[C@@](O)(C(=O)OC)C1)[C@@H]32,-80.9%
17,CCOCC(=O)Nc1cc([N+](=O)[O-])ccc1OC,15.7%
18,Cc1cc(C)n2nc(NCc3ccccc3)nc2n1,-9.34%
19,CCCCNC(=O)CC1N=C2c3ccccc3N=C(SCC(=O)Nc3ccccc3C)N2C1=O (stereo not shown),-0.929%
20,COc1cccc(NC(=O)CSc2nc3c(sc4ccccc43)c(=O)n2CCN(C)C)c1.Cl,-65.5%
21,CCOc1ccc(NC(=O)N2CCCC2C(=O)NCC2CCCO2)cc1 (stereo not shown),18.5%
22,Cc1ccc(NC(=O)CCC(=O)N/N=C/c2coc3ccccc3c2=O)cc1,0.733%

row,SMILES,"hERG current change (%, negative = inhibition) at 10uM"
1,Cc1ccc(-c2nnc(SCC(N)=O)n2C)cc1,-0.685%
2,CCCn1c(O)c(/C=C2\C=NN=C2c2ccccc2)sc1=S,7.93%
3,CCOC(=O)C(=CNc1ncccc1C)C(=O)OCC,1.51%
4,O=C1OC(Nc2ccccn2)c2ccccc21 (stereo not shown),-5.61%
5,COc1cc(/C=N/NC(=O)c2ccoc2C)ccc1O,-3.54%
6,COc1ccc(-c2nc3c(s2)CN(S(C)(=O)=O)CC3)cc1OC,15.2%
7,N#C/C(=C/c1ccc(Sc2nc3ccccc3[nH]2)o1)c1ccccc1F,-7.86%
8,Cc1ccc(NC(=O)c2ccc(OC(F)F)cc2)cc1S(=O)(=O)N(C)C,-10.4%
9,O=C(CCN1C(=O)C2C3CCC(C3)C2C1=O)OCC(=O)c1ccc(Br)cc1 (stereo not shown),-30.2%
10,N=c1oc2ccc(Br)cc2cc1C(=O)NCc1ccc(F)cc1,5.37%
11,O=[N+]([O-])c1cc(Cl)ccc1Sc1ccccn1,3.65%
12,COc1cc(/C=N/NC(=O)c2cccc(NC(=O)c3ccccc3Cl)c2)ccc1O,-55.6%
13,O=C(OCC(=O)N1CCN(C(=O)c2ccco2)CC1)c1cccc(S(=O)(=O)N2CCc3ccccc32)c1,-84%
14,O=C(NCCCN1CCOCC1)c1cc(-c2ccc(Br)cc2)nc2ccccc12,-39.7%
15,Fc1cccc(CNCCc2c[nH]c3ccccc23)c1.O=C(O)C(=O)O,-7.63%
16,CC(=O)c1ccc2c(c1)C1C(Cl)C(Sc3ccccc3[N+](=O)[O-])CC1C(C(=O)O)N2 (stereo not shown),-20.8%
17,CCc1ccc(O)c(CNCCNCc2cc(CC)ccc2O)c1,-55.2%
18,CCOc1ccc(C(=O)OCC(=O)NC2CCCC2)cc1OCC,8.34%
19,Clc1ccc2noc(-c3ccccc3)c2c1,7.67%
20,c1ccc(C2=Nc3cccnc3C(c3ccccc3)=NN2)cc1,15.9%
21,CCCCNc1nc(CC)c2c(c1C#N)CCCC2,8.24%
22,O=C(NC1CCCC1)C(c1ccc(Cl)cc1)N1CCN(C2CCCCC2)CC1 (stereo not shown),-59.3%

row,SMILES,"hERG current change (%, negative = inhibition) at 10uM"
1,CCn1c(=O)cc(OCC(=O)O)c2ccccc21,10.6%
2,O=C(OCn1nnc2ccccc2c1=O)c1cc(-c2ccccc2Cl)nc2ccccc12,12.8%
3,Cc1ccccc1OC(C)C(=O)N1CCC(Cc2ccccc2)CC1 (stereo not shown),-17.5%
4,COc1ccc2nc(NC(=O)CSc3nnc4n3C(C)(C)Cc3ccccc3-4)sc2c1,0.248%
5,Cc1ccc(-c2nnc(NCc3nc4ccccc4[nH]3)c3ccccc23)cc1S(=O)(=O)N1CCCCC1.Cl,-7.08%
6,COc1ccc(OC)c(-c2nc(C(=O)NCCCN3CCOCC3)cc3c2[nH]c2ccccc23)c1,-65.7%
7,NC(=O)CC1Nc2cccc3cccc(c23)NC1=O (stereo not shown),8.93%
8,CCN1CCCC1CNC(=O)c1cc(N)ccc1OC.O.O=C(O)C(=O)O (stereo not shown),13.5%
9,Cc1cc2c(cc3c(=O)n(CC(=O)NCCCN4CC(C)CC(C)C4)ncn32)s1 (stereo not shown),-53.4%
10,COc1ccc(C2C(C(=O)N3CCN(c4ccccn4)CC3)CCC(=O)N2c2cc(OC)c(OC)c(OC)c2)cc1 (stereo not shown),9.77%
11,Cc1[nH]c(C)c(S(=O)(=O)N2CCN(c3cccc(C(F)(F)F)c3)CC2)c1C(=O)N1CCCCC1,-1.72%
12,CC1(C)CC(N2CCOCC2)=CC(=[N+]2CCOCC2)C1.[I-],8.01%
13,O=C(c1ccc2c(=O)n3c(nc2c1)CCCCC3)N1CCN(c2ccc(F)cc2)CC1,-42.1%
14,Br.COc1ccc(C2=Nn3c(C)nnc3SC2)cc1,0.091%
15,COc1ccc(S(=O)(=O)Nc2cc3c4c(c2)CCN4C(=O)CC3)cc1OC,-7.56%
16,Cc1sc(NC(=O)c2ccccc2F)c(CN2CCCCC2C)c1C (stereo not shown),-7.58%
17,Cc1ccc(CN2CCN(Cc3ccc4c(c3)OCCO4)CC2CCO)cc1 (stereo not shown),-39.8%
18,Cn1cc([N+](=O)[O-])c(C(=O)Nc2ccc3c(c2)OCCO3)n1,5.3%
19,CC12CCC(=O)N1C(C(=O)Nc1cccc3ccccc13)CS2 (stereo not shown),4.6%
20,O=C(CN1C(=O)S/C(=C\c2cccc(Cl)c2)C1=O)NCCCn1ccnc1,-51.2%
21,CCC(C)NC(=O)COC(=O)c1cccnc1Nc1ccccc1F (stereo not shown),8.21%
22,COc1cccc(NC(=S)NCCc2ccccn2)c1,7.98%

row,SMILES,"hERG current change (%, negative = inhibition) at 10uM"
1,Cc1ccc(N2CCN(C3=NC(=O)C(Cc4ccccc4)S3)CC2)cc1 (stereo not shown),-40.1%
2,CC1CCN(CCCNC(=O)c2nn(C)c3c2CS(=O)(=O)c2ccccc2-3)CC1,-23.6%
3,COc1ccc(S(=O)(=O)N2c3ccccc3NC(=O)CC2C)cc1 (stereo not shown),9.7%
4,CSc1nnc2c3ccccc3n(CCc3ccccc3)c2n1,-12.1%
5,CN1CCN(CC(O)(c2ccc(Cl)cc2)c2ccc(Cl)cc2)CC1,-73.3%
6,Clc1ccc2nc(-c3ccc(Br)s3)cn2c1,8.14%
7,O=C(/C=C\Nc1ccc2c(c1)OCO2)c1cccs1,17.6%
8,Cc1nc2sc(C(c3ccc(F)cc3)N3CCOCC3)c(O)n2n1 (stereo not shown),9.62%
9,COc1ccc(C(=O)NCC(=O)OCC(=O)NCCC2=CCCCC2)cc1,-12.7%
10,O=C(C1CCCO1)N1CCN(C(=S)Nc2ccc(Cl)c(Cl)c2)CC1 (stereo not shown),-30.2%
11,CCNc1nc(NCC)nc(SCCOC(=O)c2ccccc2)n1,-39.4%
12,Cc1ccccc1C(O)(Cc1ccccc1)C1CN2CCC1CC2.Cl (stereo not shown),-55.2%
13,CCN(CC)S(=O)(=O)c1ccc(OC)nc1,10.4%
14,Cc1ccc(-c2nnc(N3CCN(C(=O)c4cccs4)CC3)c3ccccc23)cc1,-65.4%
15,O=C(NCc1ccc2c(c1)OCO2)C1CC(=O)N(c2ccc(F)cc2)C1 (stereo not shown),-29.9%
16,COc1ccccc1/C=C/C(=O)NCC(=O)N1CCC(N(C)C2CCCC2)CC1,-35%
17,Cc1ccc(N2CC(C(=O)Nc3nccs3)CC2=O)cc1 (stereo not shown),-5.15%
18,CCOc1ccc(C(c2nnnn2C(C)(C)C)N2CCN(C(=O)c3ccco3)CC2)cc1 (stereo not shown),-69.3%
19,O=C(Nc1nccs1)c1cc2c(s1)-c1ccccc1OC2,16.2%
20,Cc1ccc(Cn2c(=N)c(C#N)cc3c(=O)n4cccc(C)c4nc32)cc1,-13%
21,COc1ccc(-c2[nH]ncc2CN2CCC(C(=O)N3CCOCC3)CC2)c(F)c1,5.23%
22,CCOc1ccc(C(=O)NCC(=O)OCc2c(C)noc2C)cc1OCC,23.2%
